# SW480 rerep: induces DNA re-replication in SW480 colon adenocarcinoma cells. hit rate 1.8% among 340,000. Potency, µM (doses to about 46.1 µM), for inactives: at the top dose re-replication activation, actives largely listed as activators. SW480 DNA re-replication, Hoechst DNA content imaging, 48 h; note: % of control where 0% means no effect; nearly all actives have a fitted effect of over 55% in size
#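 Treated cells incubate 48 hr (37 C, 5% CO2), are stained 40 min with Hoechst, and nuclear fluorescence is enumerated; a rise in nuclei with high DNA signal marks re-replication.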
# KB-3-1 tox: KB-3-1 parental cell cytotoxicity. KB-3-1 viability, CellTiter-Glo ATP luminescence, 72 h. hit rate 1.4% among 400,000. Potency, µM (series often up to 46.1 µM), usual class: cytotoxic; note: % is set by controls: 0 for no effect and ±100 for the full control effect; nearly all actives have a fitted effect of over 60% in size
#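 Cytotoxicity measured as CellTiter-Glo luminescence after 72 h at 37 C. Compound titrations were pinned onto drug-naive KB-3-1 parental adenocarcinoma cells grown in DMEM with 10% FBS, and normalized data fitted to concentration-response curves.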
# ELG1 DNA repair: blocks ELG1-dependent DNA repair in HEK293T cells; HEK293T ELG1-luciferase reporter, luminescence, 16 h; DNA damage induced by 5-fluorouridine; Potency, µM (top dose mostly 46.1 µM), inactives show at the highest dose activity change, negative = inhibition, most hits filed as inhibitors; hit rate 2.3% among 330,000; note: % is set by controls: 0 for no effect and ±100 for the full control effect; nearly all actives have a fitted effect of over 55% in size
#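 In this reporter screen, reduction of luminescence relative to DMSO vehicle indicated activity. Compounds and 5-fluorouridine were added together to 2,000 cells per well, incubated for 16 hr at 37 °C, then developed with ONE-Glo.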
# KB-V1 cytotox: kills drug-selected multidrug resistant KB-V1 cells; KB-V1 MDR cells viability, CellTiter-Glo, 72 h; Potency, µM (series often up to 46.1 µM), hits mostly cytotoxic; hit rate 3.4% among 400,000; note: % is set by controls: 0 for no effect and ±100 for the full control effect; nearly all actives have a fitted effect of over 60% in size
#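 KB-V1, DMEM (no phenol red) + 10% FBS; cpd pin-transferred, titration series; 72 h, 37 degrees C; CellTiter-Glo, luminescence. Data normalized, curve-fit.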
# MCF10A rerep: DNA re-replication induction in MCF 10a cells; Potency, µM (titrated, usually from 46.1 µM), for the others: top-dose activity, positive = re-replication, usual class: activators; hit rate 2.9% among 350,000; MCF 10A DNA re-replication, Hoechst nuclear intensity, 48 h; AID 624296; note: % of control where 0% means no effect; nearly all actives have a fitted effect of over 50% in size
# The depositor's hits bear a star; i = inactive; ? = inconclusive; · = no result shown; [ ] = another dose, or the depositor's remark. Shown are actives, neighbours in structure and some others; about 8.1% of the full set was active somewhere. Calls come from the whole dose curve; as a rule, active = well fitted curve in the direction sought with a large enough effect; inconclusive = small, poorly fitted or top-dose-only effect, or another doubt; inactive = no such curve, though single readings can be large; an effect the other way counts as inactive or inconclusive. Potency is the fitted concentration of half-maximal effect.
SMILES,SW480 rerep,KB-3-1 tox,ELG1 DNA repair,KB-V1 cytotox,MCF10A rerep
C/C(Cn1nnc2ccccc21)=N\NC(=O)c1cccc(Br)c1,-1.3%,i,8.4%,i,18.0%
O=C(O)CCCN1C(=O)c2ccc(C(=O)c3cccc([N+](=O)[O-])c3)cc2C1=O,-3.8%,i,8.6%,i,4.1%
COC(=O)CCC(=O)NC(=S)Nc1ccc(S(=O)(=O)Nc2cc(OC)nc(OC)n2)cc1,2.59µM*,i,-9.5%,i,-4.1%
Cc1ncc(CO)c2c1Oc1nc(-c3ccccc3)nc(SCC(=O)Nc3cccc(O)c3)c1C2,?,?,?,i,16.4µM*
CC(=O)Nc1ccc(Nc2ccc([N+](=O)[O-])cn2)cc1,-2.8%,i,-14.3%,?,-1.9%
CCOC(=O)c1cnc(-n2nc(C)cc2C)nc1NC1CCCC1,-14.3%,i,?,5.17µM*,0.0%
COc1cccc(-c2csc(N3CCN(CC(=O)NNC(=O)c4ccc(Cl)cc4)CC3)n2)c1,6.0%,i,?,?,26.8%
Cc1ccc(CNC(=O)C2(S(=O)(=O)c3ccc(C)cc3)CC2)cc1,-11.2%,i,-5.7%,i,3.7%
CC(=O)Nc1cc(-c2ccc(F)cc2)cn2c(-c3ccc(S(C)(=O)=O)cc3)cnc12,·,i,·,i,·
COc1cc(C(=O)OCC(=O)NCc2ccc(F)cc2)cc(NC(=O)c2cccs2)c1OC,-3.5%,i,20.6µM*,i,-2.2%
COc1ccc(NC(=O)c2cc(-c3ccc(C)c(C)c3O)n[nH]2)cc1Cl,?,i,?,i,18.4µM*
COC(=O)c1ccccc1NC(=S)N(Cc1ccc2c(c1)OCO2)Cc1cc2ccc(OC)cc2[nH]c1=O,16.5%,i,7.31µM*,i,10.2%
COc1ccc(C2=NOC(C(=O)N3CCCc4ccccc43)C2)cc1 (stereo not drawn),-2.6%,i,13.6%,13µM*,?
Cc1ccc(S(=O)(=O)N2CCCCC2CCNC(=O)C(=O)NCc2ccccc2C)cc1 (stereo not drawn),20.6µM*,?,?,9.2µM*,?
Nc1ncnc2c1ncn2[C@H]1CC[C@@H](CO)O1,-12.2%,i,?,i,?
CC(=O)NCCNc1nc2cc(-c3cnn(CCC(C)C)c3)sc2c(=O)n1C,·,i,·,i,·
COc1ccc(C(C)NCCC(c2ccc(OC(C)C)cc2)c2ccccc2OC)cc1 (stereo not drawn),?,20.6µM*,?,16.4µM*,23.1µM*
COc1ccccc1C(=O)NCc1ccc2c(c1)CCN2C(=O)c1cccc(C)c1,·,i,·,i,·
Cc1nc2nc(-c3ccccc3)cn2nc1C,?,i,·,20.6µM*,11.0%
Cc1ccc(NS(=O)(=O)c2cc(-c3cc(C)no3)ccc2C)c(Cl)c1,·,i,·,?,·
COc1cc(CN(C)C(C)C(=O)Nc2ccc([N+](=O)[O-])cc2Cl)ccc1OC(F)F (stereo not drawn),2.6%,i,16.4µM*,i,7.4%
CCCOc1ccc(NC(=O)C2CC(=O)N/C(=N/N=C(C)/C=C/c3ccc(N(C)C)cc3)S2)cc1 (stereo not drawn),18.4µM*,?,?,16.4µM*,5.17µM*
Cc1ccc2c(c1)c1c3n2CCCNC3CCC1 (stereo not drawn),10.0%,i,18.8%,i,-1.2%
NNC(=O)[C@H](Cc1ccccc1)NC(=O)Nc1ccc2c(c1)OCCO2,1.4%,i,3.6%,i,1.5%
CC(C)c1ccc(CN(C(=O)C2COc3ccccc3O2)C2CCS(=O)(=O)C2)cc1 (stereo not drawn),8.2%,i,-8.7%,?,12.3%
Cc1ccccc1-c1ccc(C(=O)NCc2ccccc2)o1,-10.4%,i,?,i,9.4%
O=C(Cn1ncc(Cl)c(Cl)c1=O)Nc1ccc2c(c1)OCO2,-2.4%,?,6.51µM*,?,0.731µM*
Cc1ccc(-c2cc(-c3ccc(F)cc3)nc(N)c2C#N)o1,11.6µM*,i,?,i,3.66µM*
Cc1nc2c(-c3ccc(Cl)cc3)cnn2c(N)c1-c1ccc(F)cc1,16.9%,i,?,i,-1.1%
